# What was measured:
# Settings in all cases: concentration: 1 μM,replicates: in singlicate; n = 1
# PLK2 = tested on: PLK2
# PLK3 = tested on: PLK3
# PLK4 = tested on: PLK4
# PRKCD = tested on: PRKCD
# PRKCE = tested on: PRKCE
# PRKCH = tested on: PRKCH
# PRKCI = tested on: PRKCI
# PRKCQ = tested on: PRKCQ
# PRKD1 = tested on: PRKD1
# PRKD2 = tested on: PRKD2
# PRKD3 = tested on: PRKD3
# PRKG1 = tested on: PRKG1
# PRKG2 = tested on: PRKG2
# PRKR = tested on: T1, PRKR
# T1 construct: gene EIF2AK2
# PRKX = tested on: PRKX
# PRP4 = tested on: PRP4
# PYK2 = tested on: T2, PYK2
# T2 construct: gene PTK2B
# QSK = tested on: QSK
# RAF1 = tested on: RAF1
# RET = tested on: RET
# 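Also: KINOMEscan kinase panel screen.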
Structure (SMILES),%Inh (PLK2),%Inh (PLK3),%Inh (PLK4),%Inh (PRKCD),%Inh (PRKCE),%Inh (PRKCH),%Inh (PRKCI),%Inh (PRKCQ),%Inh (PRKD1),%Inh (PRKD2),%Inh (PRKD3),%Inh (PRKG1),%Inh (PRKG2),%Inh (PRKR),%Inh (PRKX),%Inh (PRP4),%Inh (PYK2),%Inh (QSK),%Inh (RAF1),%Inh (RET)
Cn1ccc2ncnc(Oc3ccc(NC(=O)Nc4cccc(C(F)(F)F)c4)c(Cl)c3)c21,2%,22%,9%,0%,0%,0%,8%,7%,0%,15%,9%,0%,7%,0%,0%,5%,6%,0%,80%,100%
O=C(Nc1ccccc1)c1cccc(Oc2ccc3nccn3n2)c1,5%,0%,0%,0%,13%,0%,5%,24%,33%,0%,1%,2%,0%,0%,70%,0%,0%,0%,78%,0%
FC(F)(F)c1cc(Br)cc(Nc2nccc(-c3cnn4ncccc34)n2)c1 [GW810578],24%,13%,26%,16%,4%,7%,0%,1%,4%,0%,0%,25%,0%,0%,0%,0%,80%,12%,0%,0%
O=C(NCC1CC1)c1ccc(-c2cc(C(=O)NC3CC3)ccc2F)cc1 [GW810445],0%,0%,0%,0%,27%,0%,0%,0%,0%,0%,0%,0%,0%,0%,0%,16%,0%,0%,0%,4%
O=c1[nH]cc(-c2ccc(O)cc2)c2sc(-c3ccncc3)cc12 [GSK1033723],0%,0%,0%,0%,21%,0%,33%,19%,0%,0%,1%,16%,14%,0%,10%,22%,–,1%,7%,29%
C[C@@H]1CNc2c(sc3ccc4nc(-c5ccc(O)cc5)ccc4c23)C(=O)N1,6%,15%,90.1%,43%,46%,35%,5%,59%,70%,34%,43%,12%,61%,0%,0%,12%,19%,0%,0%,13%
C[C@@H](Oc1cc(-n2cnc3ccc(-c4ccncc4)cc32)sc1C(N)=O)c1ccccc1Cl [GSK483724],99.3%,–,0%,8%,29%,33%,40%,33%,0%,0%,27%,0%,0%,0%,33%,23%,0%,0%,11%,22%
Cc1ccc(CC(=O)N2CCc3cc(-c4cn(C)c5ncnc(N)c45)ccc32)cc1 [GSK2634758],2%,0%,0%,15%,15%,35%,27%,33%,0%,14%,0%,4%,12%,7%,12%,20%,0%,0%,7%,7%
